# In PMC7826789 (International Journal of Molecular Sciences, 2021):
# Key:
# [1] = system: EIF2AK3
# [2] = system: EPHA2
# [3] = system: EPHA6
# [4] = system: EPHB4
# [5] = system: EPHB6
# [6] = system: ERBB3
# [7] = system: ERK3
# [8] = system: ERN1
smiles,measurement,setting,value
Cn1cc(-c2ccc3c(c2)CCN3C(=O)Cc2cccc(C(F)(F)F)c2)c2c(N)ncnc21 [GSK2606414],Kinases covered,[1],EIF2AK3
Cc1cccc(CC(=O)N2CCc3c2ccc(-c2cn(C)c4ncnc(N)c24)c3F)n1 [GSK2656157],Kinases covered,[1],EIF2AK3
COC(=O)Nc1nc2ccc(Oc3ccc(NC(=O)Nc4cc(C(F)(F)F)ccc4F)cc3)cc2s1.Cl [GW693917A],Kinases covered,[2],EPHA2
COc1cc2ncnc(Nc3cccc(Cl)c3F)c2cc1O[C@H]1CC[C@H]([C@@H]2NCCNC2=O)CC1 [BI00133844],Kinases covered,[3],EPHA6
same,Kinases covered,[4],EPHB4
COc1cc2ncnc(Nc3cccc(Cl)c3F)c2cc1O[C@H]1CC[C@@]2(CC1)NCCNC2=O [BI00113608],Kinases covered,[3],EPHA6
same,Kinases covered,[4],EPHB4
COC(=O)C(NC(=O)NC1CCN(c2ccnc(Nc3ccc(F)cc3)n2)C1)c1ccccc1 (stereo not drawn) [GSK1379712],Kinases covered,[5],EPHB6
Cn1ccc(-c2cccc(Nc3ccnc4cc(-c5nccs5)ccc34)c2)n1 [GW525701],Kinases covered,[5],EPHB6
C=CC(=O)Nc1cc(-c2nn(C3CCC(N4CCN(C(C)=O)CC4)CC3)c3ncnc(N)c23)ccc1Oc1ccccc1 (stereo not drawn) [TX-85-1],Kinases covered,[6],ERBB3
Cc1cc(NC(=O)c2cccc(NC(=O)/C=C/CN(C)C)c2)ccc1Nc1nccc(-c2cccnc2)n1 [JNK-IN-7],Kinases covered,[7],ERK3
Cc1ccc(CNC(=O)N2CCC[C@]3(CCN(Cc4ccc(Cl)c(Cl)c4)C3)C2)cc1 [GSK2850163],Kinases covered,[8],ERN1
